Values without a mark were called inactive. The source made the active and inactive calls. The call rests on the fitted dose curve; in most records, active means well fitted curve in the direction sought with a large enough effect in the repeat runs; inconclusive means weak or mixed curves; inactive means flat fitted curve, though single readings scatter.
Assay: qHTS assay to test for compound auto fluorescence at 590 nm (red) in HepG2 cell free culture (AID 720684)
Conditions: cell-free medium autofluorescence, red 540/590 nm; series mostly up to 91.3 µM
Summary of the method: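 Measured in medium alone (MEM containing 10% FBS) following pintool addition of compound; emission at 590 nm with 540 nm excitation, referenced to Rose Bengal sodium.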
On the % scale 0 is the no-effect control and ±100 the full control effect.

| Structure (SMILES) | outcome | fluorescence, % of Rose Bengal |
| --- | --- | --- |
| C=C(C)C(=O)OC(C)C | inactive | – |
| OCC1CC2CC1C1CCC(CO)C21 (stereo not drawn) | inactive | – |
| CCCCCCCCN(C)C | inactive | – |
| CC[C@H](C)[C@H](N)C(=O)O | inactive | – |
| CCN(CC)CCc1nc(-c2ccccc2)no1 | – | 0.0837% [at 18.6 µM] |
| CCCCCCCCCCCCCCCC(=O)OC/C=C(C)/C=C/C=C(C)/C=C/C1=C(C)CCCC1(C)C | inactive | – |
| CCOC(=O)CC(=O)c1cc(F)c(Cl)nc1Cl | inactive | – |
| CC(=O)O[C@H]1C[C@@H]2CC[C@@H]3[C@H](CC[C@@]4(C)[C@H]3C[C@H]([N+]3(C)CCCCC3)[C@@H]4OC(C)=O)[C@@]2(C)C[C@@H]1N1CCCCC1 | inactive | – |
| Cc1ccc(C)o1 | inactive | – |
| CC(C)CCCC(C)CCO (stereo not drawn) | inactive | – |
| COc1ccc2[nH]c(S(=O)Cc3ncc(C)c(OC)c3C)nc2n1 (stereo not drawn) | inactive | – |
| NC(=S)N/N=C/c1cccnc1 | inactive | – |
| CC(C)c1ccccc1C(C)C | inactive | – |
| NCc1ccccc1 | inactive | – |
| CC(C)(C)c1ccc(S)cc1 | inactive | – |
| CNS(=O)(=O)Cc1ccc2[nH]cc(CCN(C)C)c2c1 | inactive | – |
| COc1ccccc1OC(=O)Oc1ccccc1OC | inactive | – |
| Cc1c(Cn2ccnc2)c2ccccc2n1CCC(=O)O | inactive | – |
| O=[N+]([O-])c1cc[n+]([O-])cc1 | inactive | – |

| Structure (SMILES) | outcome | fluorescence, % of Rose Bengal |
| --- | --- | --- |
| CCOc1cc(OCC)c(C(=O)CCC(=O)O)cc1OCC | inactive | – |
| O=S(=O)(O)c1ccc(O)c2ncccc12 | inactive | – |
| CC[C@]12CCCN3CCc4c(n(c5ccccc45)C(=O)C1)[C@@H]32 | – | 0.0021% [at 18.6 µM] |
| CC(C)(C)C(=O)OCOP(=O)(COCCn1cnc2c(N)ncnc21)OCOC(=O)C(C)(C)C | inactive | – |
| N#CCc1cccc(C(F)(F)F)c1 | inactive | – |
| O=C=NC1CCC(CC2CCC(N=C=O)CC2)CC1 (stereo not drawn) | inactive | – |
| Cc1cc(NC(=O)C(=O)O)cc(C)c1Oc1ccc(O)c2c1CCC2 | inactive | – |
| CC(C)CC=O | inactive | – |
| Nc1ccc(C(=O)Nc2ccccc2N)cc1 | inactive | – |
| O=c1c2ccccc2nnn1CCl | inactive | – |
| Cc1ccc(C(C)c2ccc(C)c(C)c2)cc1C | inactive | – |
| C=CCCCCCC | inactive | – |
| CC(=O)N(O)CCCCCNC(=O)CCC(=O)N(O)CCCCCNC(=O)CCC(=O)N(O)CCCCCN | – | -0.352% [at 18.6 µM] |
| FC(F)(F)C(F)(F)C(F)(F)C(F)(F)C(F)(F)C(F)(F)CCI | inactive | – |
| COCCOCCOCCOCCOC | inactive | – |
| CCCCCCCCCC(=O)OCC | inactive | – |
| Cc1ccc(C(=O)C(C)CN2CCCCC2)cc1 (stereo not drawn) | inactive | – |
| CCN(CCO)CCCC(C)Nc1ccnc2cc(Cl)ccc12 (stereo not drawn) | inactive | – |
| Cc1cc(CC(=O)O)c(C)n1-c1ccc(Cl)cc1 | inactive | – |
